Data from the supplement of paper PMC6555819.

What was measured:
Assay in all cases: PBM binding z-score (relative to random genomic background probes); higher = stronger binding; sequences stand for … in GC…GCGATTGACAGCGTAGAATGAAGG
[1] = test system: FXR:RXRa (NR concentration 270 nM, RXRa partner concentration 90 nM)
In short: (§1)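 The probes on custom Agilent 4×180K protein-binding microarrays were double-stranded, with 34-nt variable regions bearing direct-repeat seeds, single-nucleotide variants, half-site ablations and random human genomic background sequences. Incubation lasted 1 h with ligand-free nuclear receptor dimers in PBS pH 7.4, 2% milk, 0.02% Triton X-100, 1 mM DTT, 0.2 mg/mL BSA and 0.4 mg/ml salmon testes DNA. Antibodies against each partner (one per run) detected bound dimers, and fluorescence scans were regression-normalized. Binding z-scores take the random background probes as reference.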

[2] = test system: LXRa:RXRa (NR concentration 270 nM, RXRa partner concentration 90 nM)
In short: as §1

[3] = test system: LXRa homodimer (NR concentration 270 nM)
In short: as §1

[4] = test system: LXRb:RXRa (NR concentration 270 nM, RXRa partner concentration 90 nM)
In short: as §1

[5] = test system: LXRb homodimer (NR concentration 270 nM)
In short: as §1

[6] = test system: PPARa:RXRa (NR concentration 270 nM, RXRa partner concentration 90 nM)
In short: as §1

[7] = test system: PPARg:RXRa (NR concentration 180 nM, RXRa partner concentration 90 nM)
In short: as §1

[8] = test system: PPARg:RXRa 270nM:90nM, anti-RXR (NR concentration 270 nM, RXRa partner concentration 90 nM)
In short: as §1

[9] = test system: PPARg:RXRa 30nM:10nM, anti-RXR (NR concentration 30 nM, RXRa partner concentration 10 nM)
In short: as §1

[10] = test system: PPARg:RXRa 90nM:30nM, anti-RXR (NR concentration 90 nM, RXRa partner concentration 30 nM)
In short: as §1

[11] = test system: PPARg:RXRa DBDmut IVT, anti-RXR (DBD mutation: RXRa K156A/R161A, NR concentration 270 nM, RXRa partner concentration 90 nM)
In short: as §1

[12] = test system: PPARg:RXRa IVT, anti-PPARg (NR concentration 270 nM, RXRa partner concentration 90 nM)
In short: as §1

[13] = test system: PPARg DBDmut:RXRa IVT, anti-PPARg (DBD mutation: PPARg1 K132A/R137A, NR concentration 270 nM, RXRa partner concentration 90 nM)
In short: as §1

[14] = test system: PPARg DBDmut IVT, anti-PPARg (DBD mutation: PPARg1 K132A/R137A, NR concentration 270 nM)
In short: as §1

[15] = test system: PPARg homodimer (NR concentration 180 nM)
In short: as §1

[16] = test system: PXR:RXRa (NR concentration 270 nM, RXRa partner concentration 90 nM)
In short: as §1

[17] = test system: PXR homodimer (NR concentration 270 nM)
In short: as §1

[18] = test system: RARa:RXR (NR concentration 270 nM, RXRa partner concentration 90 nM)
In short: as §1

[19] = test system: RARa homodimer (NR concentration 270 nM)
In short: as §1

[20] = test system: RARb:RXRa (NR concentration 270 nM, RXRa partner concentration 90 nM)
In short: as §1

Sequence	PBM binding z-score [1]	PBM binding z-score [2]	PBM binding z-score [3]	PBM binding z-score [4]	PBM binding z-score [5]	PBM binding z-score [6]	PBM binding z-score [7]	PBM binding z-score [8]	PBM binding z-score [9]	PBM binding z-score [10]	PBM binding z-score [11]	PBM binding z-score [12]	PBM binding z-score [13]	PBM binding z-score [14]	PBM binding z-score [15]	PBM binding z-score [16]	PBM binding z-score [17]	PBM binding z-score [18]	PBM binding z-score [19]	PBM binding z-score [20]
GATACAGGGTCAGGGCCAGAGTACGCGTATTGAT	4.33	2.61	-0.233	2.53	-0.183	4.46	3.86	3.63	0.972	2.36	1.35	2.69	-0.0398	-0.619	1.64	2.28	0.125	3.24	0.471	3.82
GCGACTGGGGCAAAGCAGGTTACCATTAGGTTGG	0.209	-0.0636	-0.502	0.31	-0.906	1.4	1.11	1.39	-0.263	0.675	4.83	3.63	-0.282	-0.886	0.27	0.143	-0.296	0.139	-0.535	0.975
TCGAGTAGATTAGGGGCATTCAGAATGGCGTCGA	-0.41	-0.292	-0.833	0.457	-0.772	0.269	-0.0813	0.334	0.917	0.699	0.671	-0.44	-1.09	-1.25	-0.958	0.158	-0.306	-0.0495	-1.16	0.182
CCTTACGGGCCACTGACAGGTTATAGCATTTGGA	-0.0975	-0.00158	0.136	-0.0299	-0.59	0.315	0.415	0.0355	-0.0145	-0.254	0.882	0.315	-0.753	-0.329	0.129	-0.136	-0.0803	0.247	0.161	0.69
TTACCAAGGTGAAAGTTCGTTGATGCACGCCTTG	1.93	1.83	0.114	1.35	-0.561	4.14	6.03	6.53	4.84	6.63	1.85	4.23	0.268	0.287	0.78	2.73	1.54	2.73	0.264	2.24
TCAGACAGGTGAAGGTAGCTCAGGTACGCAGTCG	0.513	0.567	-0.0814	0.434	-0.218	1.02	0.481	1.75	3.33	2.65	2.37	0.501	0.112	0.071	0.349	0.216	-0.0197	0.316	0.354	1.07
GAAACGAGGGCAAAGTTGATAGCATCTGTCGACG	1.38	1.27	-0.429	1.02	-0.45	4.4	7.78	7.51	7.45	8.19	5.26	5.32	0.311	0.0519	0.722	1.32	0.236	1.98	0.209	2.38
TAGCCTAGGTCATGCGGGCCAGTATTGTGTCGGC	3.83	2.94	0.0608	1.71	-0.269	3.48	1.84	2.13	0.0531	1.17	1.92	3.17	-0.152	-1.19	0.001	1.34	-0.847	1.82	-1.27	3.69
TGTCAAAGTTCCAAGGTAACGTAAGTATCCACAC	0.32	0.139	-0.0669	0.284	0.0682	0.321	0.758	1.18	0.448	1.04	-0.29	1.18	0.991	0.288	0.137	0.082	0.35	0.56	0.373	0.659
ATATGTAGGTTATATCCGGGTCATTCAGGCTATG	2.15	4.34	3.29	2.93	1.44	4.19	4.45	4.07	1.69	3.33	6.81	6.59	5.13	2.59	3.38	3.78	2.63	3.9	1.12	2.13
TCTGCTAGGTCAACGATGGTCATCTAATCTGCTA	3.5	3.34	0.105	2.03	0.0541	3.37	2.78	3.34	2.08	2.79	4.28	4.02	0.183	0.11	0.637	2.1	-0.415	2.56	-0.306	4.09
TATACAGAGTCAAAGGCCAGAGTACGAATGTCGA	0.1	0.487	0.0394	0.0721	0.0425	1.1	2.17	2.98	1.53	2.73	-0.677	0.809	0.657	0.798	0.172	0.3	0.152	0.733	-0.267	1.19
CGTCCAAGGTCAGAGAGGTCAGTAAATGCCGAGT	5.8	4.99	3.02	4.55	0.428	4.81	3.48	4.16	1.04	2.7	2.74	3.23	0.177	0.266	4.38	5.96	12	5.41	1.88	5.28
ACAGACAGGTGATGACGGTAACTCAGGCTATCAT	-0.347	-0.186	-0.31	-0.476	-0.424	-0.121	0.839	-0.227	-0.335	-0.0238	0.226	0.0775	-0.319	-0.184	-0.306	-0.319	-0.0472	-0.196	0.273	0.237
